A selection: hits, their analogues and other compounds. The true share with any hit is near 3.8%.
A549 viability = kills or reduces viability of A549 cells in Nrf2 counter-screen. 390,000 tested, 0.16% active. Potency, µM (titrated, usually from 46 µM), for the others: at the highest dose activity change, negative = cytotoxicity, usual class: inhibitors. A549 ARE-Fluc cells, CellTiter-Fluor viability, 18-24 h; also: potency is read from the fitted curve at half-maximal effect; % is scaled to controls: 0 for no effect and ±100 for the full control effect
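A549 ARE_Fluc cells in 5% FBS OPTI-MEM were exposed to compounds in concentration-response for 18-24 h at 37 deg C. Viability was read by CellTiter-Fluor fluorescence (Ex 405/Em 525) after 30 min, before the luciferase read.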
HepG2 tox-1 = counter-screen for TGF-b inhibitors: cytotoxicity in HepG2 cells; HepG2 CAGA-GFP viability, ATP luminescence, 18 h; Potency, µM (top dose mostly 46.1 µM), inactives show at the highest dose activity change, negative = cytotoxicity, hits mostly cytotoxic; 410,000 tested, 0.76% active; also: potency is read from the fitted curve at half-maximal effect
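HepG2 CAGA-GFP cells (1000/well, DMEM with 1% FBS) received compound, then TGF-beta at 500 pg/mL final, and were incubated 18 hours at 37 degrees C. Viability was read by CellTiter-Glo luminescence. Media-only wells were set as complete cell-killing and DMSO as no toxicity.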
Nrf2 inh = Nrf2 pathway inhibition; 360,000 tested, 2.1% active; Potency, µM (doses to about 46 µM), inactives show at the top dose activity change, negative = inhibition, hits mostly inhibitors; A549 ARE-Fluc reporter, luciferase luminescence, 18-24 h; also: potency is read from the fitted curve at half-maximal effect; % is scaled to controls: 0 for no effect and ±100 for the full control effect; nearly all actives have a fitted effect of over 60% in size
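Reporter: ARE-Fluc in A549. Exposure: 18-24 h, 37 °C, 5% CO2, 5% FBS OPTI-MEM. Readouts: fluorescent cytotoxicity (CellTiter-Fluor), then luminescent Nrf2 signal after BugLite.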
ATXN viability = reduces viability in counter-screen for ATXN expression inhibitors; S2 cells (HEK-293 line with an ATXN2-luciferase reporter) viability, CellTiter-Fluor protease fluorescence, 24 h; Potency, µM (doses to about 56.7 µM), hits mostly cytotoxic; 400,000 tested, 0.49% active; AID 651635; also: potency is read from the fitted curve at half-maximal effect; nearly all actives have a fitted effect of over 40% in size
ATXN2 expr inh = ATXN2 expression inhibition. Potency, µM (top dose mostly 57 µM), for inactives: at the top dose activity change, negative = inhibition, hits mostly inhibitors. 360,000 tested, 0.72% active. HEK-293 ATXN2-luciferase reporter, luminescence, 24 h; also: potency is read from the fitted curve at half-maximal effect; % is scaled to controls: 0 for no effect and ±100 for the full control effect; nearly all actives have a fitted effect of over 55% in size
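qHTS (up to 57 uM final) was run with 24 h compound exposure of reporter cells at 37 °C. Each well was multiplexed: SteadyGlo luminescence measured ATXN2-luciferase expression after a fluorogenic Gly-Phe-AFC viability readout (25 uM final).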
TGFb inhibitor = TGF-b pathway inhibition; AID 588855; HepG2 CAGA-GFP TGF-b/SMAD3 reporter, GFP fluorescence, 18 h; TGF-beta stimulated, 500 pg/mL final; Potency, µM (titrated, usually from 46.1 µM), inactives show top-dose activity, negative = inhibition, hits mostly inhibitors; 410,000 tested, 1.2% active; also: potency is read from the fitted curve at half-maximal effect; % is scaled to controls: 0 for no effect and ±100 for the full control effect; nearly all actives have a fitted effect of over 65% in size
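Inhibition was scored as loss of TGF-beta-induced (500 pg/mL final, 18 hours, 37 degrees C) GFP in HEPG2 cells carrying a CAGA-GFP reporter, in DMEM with 1% FBS. Well GFP was summed per cell; Activity was normalised to unstimulated and stimulated DMSO wells, then concentration-response fitting.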
TGFb CAGA inh = TGF-b pathway inhibition, cherry-pick retest. shares compounds with TGFb inhibitor. HepG2 CAGA-GFP TGF-b reporter, GFP fluorescence, 18 h; cells stimulated with TGF-beta, 500 pg/mL. Potency, µM (titrated, usually from 46.1 µM), inactives show at the highest dose activity, negative = inhibition, usual class: inhibitors. 1,600 tested, 63% active. AID 720534; also: potency is read from the fitted curve at half-maximal effect; % is scaled to controls: 0 for no effect and ±100 for the full control effect; nearly all actives have a fitted effect of over 65% in size
HepG2 tox-2 = counter-screen for TGF-b inhibitors: cytotoxicity in HepG2 cells | shares compounds with TGFb inhibitor | HepG2 CAGA-GFP viability, ATP luminescence, 18 h; cells stimulated with TGF-beta, 500 pg/mL | Potency, µM (top dose mostly 46.1 µM), for inactives: at the highest dose activity, negative = cytotoxicity, most hits filed as inhibitors | 1,600 tested, 27% active; also: potency is read from the fitted curve at half-maximal effect; % is scaled to controls: 0 for no effect and ±100 for the full control effect; nearly all actives have a fitted effect of over 70% in size
TGFb CCL64 inh = TGF-b inhibition, CCL64 orthogonal assay. shares compounds with TGFb inhibitor. CCL64 CAGA-GFP reporter, TGF-b stimulated, GFP fluorescence, 18 h. Potency, µM (series often up to 46.1 µM), for the others: at the top dose activity, negative = inhibition, hits mostly inhibitors. 1,600 tested, 41% active; also: potency is read from the fitted curve at half-maximal effect; nearly all actives have a fitted effect of over 65% in size
TGFb COP inh = validation of TGF-b inhibitors in HepG2 COP promoter reporter. shares compounds with TGFb inhibitor. Potency, µM (top dose mostly 46.1 µM), for the others: top-dose activity, negative = inhibition, actives largely listed as inhibitors. HepG2 COP-GFP TGF-b reporter, GFP fluorescence, 18 h; cells stimulated by added recombinant TGF-beta. AID 720537. 1,600 tested, 3% active; also: potency is read from the fitted curve at half-maximal effect; nearly all actives have a fitted effect of over 70% in size
SKNSH spheroid = reduced viability of SK-N-SH 3D spheroids, orthogonal test | shares compounds with ATXN2 expr inh | SK-N-SH 3D spheroid viability, PI/Hoechst imaging, 72 h | Potency, µM (doses to about 30.7 µM), actives largely listed as inhibitors | 65 tested, 70% active
SJ-GBM2 3D tox = lowers viability of SJ-GBM2 3D spheroids. AID 1347136. Potency, µM (highest dose often 30.7 µM), actives largely listed as inhibitors. 65 tested, 80% active. shares compounds with ATXN2 expr inh. SJ-GBM2 3D spheroid viability, PI/Hoechst imaging, 72 h
Daoy spheroid = reduced viability of Daoy 3D spheroids, orthogonal test; shares compounds with ATXN2 expr inh; Daoy 3D spheroid viability, PI/Hoechst imaging, 72 h; Potency, µM (series often up to 30.7 µM), usual class: inhibitors; 65 tested, 50% active; AID 1347137
TC32 3D casp = caspase activation in TC32 3D spheroids, orthogonal test | shares compounds with ATXN2 expr inh | TC32 3D spheroids, caspase-3/7 fluorescence imaging, 24 h | 65 tested, 30% active | AID 1347138 | Potency, µM (top dose mostly 30.7 µM), most hits filed as inhibitors
TC32 3D tox = kills TC32 spheroids in orthogonal 3D test; TC32 3D spheroid viability, PI/Hoechst imaging, 72 h; Potency, µM (titrated, usually from 30.7 µM), actives largely listed as inhibitors; 65 tested, 60% active; AID 1347139; shares compounds with ATXN2 expr inh
MG63 3D tox = kills MG-63 (6-TG R) spheroids in orthogonal 3D test; shares compounds with ATXN2 expr inh; MG-63 (6-TG R) 3D spheroid viability, PI/Hoechst imaging, 72 h; Potency, µM (top dose mostly 30.7 µM), actives largely listed as inhibitors; 65 tested, 50% active
RD spheroid = RD 3D spheroid viability loss; 65 tested, 50% active; Potency, µM (top dose mostly 30.7 µM), hits mostly inhibitors; RD rhabdomyosarcoma 3D spheroid viability, PI/Hoechst imaging, 72 h; shares compounds with ATXN2 expr inh; AID 1347141
* marks the source's active call; other numbers are inactive results; i = inactive; ? = inconclusive; . = no result shown. Calls follow the shape of the dose curve; as a rule, active = well fitted curve in the direction sought with a large enough effect; inconclusive = small, poorly fitted or top-dose-only effect, or another doubt; inactive = no such curve, though single readings can be large; an effect the other way counts as inactive or inconclusive.

SMILES | A549 viability | HepG2 tox-1 | Nrf2 inh | ATXN viability | ATXN2 expr inh | TGFb inhibitor | TGFb CAGA inh | HepG2 tox-2 | TGFb CCL64 inh | TGFb COP inh | others
Cc1cc(C)cc(NC(=O)CSCc2cc(=O)c3cc(Cl)ccc3[nH]2)c1 | -13% | 3% | . | ? | -3% | -3% | . | . | . | .
COc1ccc(-c2sc3ccccc3c2-c2ccc(OCCN3CCCCC3)cc2)cc1 | -19% | -11% | 20% | i | -8% | 32% | . | . | . | .
COc1ccc(NC(=O)CN(C)C(=O)CCc2ccccc2)cc1 | -5% | -10% | -5% | i | 18% | -24% | . | . | . | .
Cc1ccc2oc(C(=O)NCc3ncc(C)[nH]3)c(C)c2c1 | -13% | -16% | 6% | i | 4% | 0% | . | . | . | .
CCc1nc(N)nc(N)c1-c1ccc(Cl)cc1 | 0% | -36% | ? | i | ? | ? | . | . | . | . | SKNSH spheroid=?;SJ-GBM2 3D tox=0.91µM*;Daoy spheroid=?;TC32 3D casp=i;TC32 3D tox=?;MG63 3D tox=?;RD spheroid=?
CCOc1ccc(NC(=O)CN(C)C(=O)c2cn(-c3ccc(F)cc3)nc2-c2cccc(OC)c2)cc1OCC | ? | -13% | ? | i | ? | ? | . | . | . | .
CCOC(=O)C1CCCN(C(=O)c2cc(F)ccc2C)CC1 (centres undefined) | . | 3% | . | i | -3% | 5% | . | . | . | .
Cc1ccc(-n2ccnc(SCC(=O)NC3CCCCC3)c2=O)cc1F | 1% | -4% | ? | i | -21% | 5% | . | . | . | .
Clc1nc(Cl)nc(N(c2ccccc2)c2ccccc2)n1 | -14% | -46% | 2% | i | -1% | ? | ? | ? | ? | 36%
COc1ccc(-c2nc(N3CCOCC3)c3sc(CN(C)c4ncc(C(=O)NO)cn4)cc3n2)cn1 | . | . | . | . | 13% | . | . | . | . | . | SKNSH spheroid=5.1µM*;SJ-GBM2 3D tox=11µM*;Daoy spheroid=5.1µM*;TC32 3D casp=i;TC32 3D tox=i;MG63 3D tox=?;RD spheroid=i
CC(C)Cc1ccc(C(C)C(=O)O)cc1 (centres undefined) | -3% | -24% | 6% | i | 5% | -13% | . | . | . | . | SKNSH spheroid=?;SJ-GBM2 3D tox=11µM*;Daoy spheroid=?;TC32 3D casp=i;TC32 3D tox=i;MG63 3D tox=i;RD spheroid=i
O=C(Nc1csc([N+](=O)[O-])c1)Nc1ccccc1Cl | -14% | -57% | ? | ? | ? | 13µM* | 16µM* | ? | ? | 48%
O=C(CN1CCN(Cc2ccc(Cl)cc2)C1=O)NCCCN1CCN(c2ccc(F)cc2)CC1 | -4% | -57% | . | i | -35% | 1% | . | . | . | .
Nc1nc(Cl)nc2c1ncn2[C@@H]1O[C@H](CO)[C@@H](O)[C@@H]1F | . | . | . | ? | 1µM* | . | . | . | . | . | SKNSH spheroid=i;SJ-GBM2 3D tox=0.023µM*;Daoy spheroid=?;TC32 3D casp=i;TC32 3D tox=5.1µM*;MG63 3D tox=0.16µM*;RD spheroid=?
CC1=C(C(=O)Nc2cccc(F)c2)C(c2ccsc2)C2=C(CC(C)(C)CC2=O)N1 (centres undefined) | -10% | -2% | 16% | ? | -21% | 10µM* | ? | -10% | -22% | -10%
Cc1nc(Nc2nc(CSc3nc4ccccc4[nH]3)cc(=O)[nH]2)nc2ccccc12 | ? | -16% | 22% | ? | -4% | 18µM* | 5.2µM* | 4.1µM* | 6.5µM* | 38%
CCc1cccc(NC(=O)CC(c2ccc(OC)cc2)N2Cc3ccccc3C2=O)c1 (centres undefined) | -2% | -14% | 5% | . | . | 3% | . | . | . | .
CCOC(=O)Cc1csc(NC(=O)c2ccc(C)c(S(=O)(=O)N3CCOCC3)c2)n1 | 6% | -7% | ? | i | -20% | -10% | . | . | . | .
CC(C)=CCN1CCNC(=O)C1CC(=O)NCc1nc(C)c(C)s1 (centres undefined) | 0% | -2% | 3% | i | 3% | 4% | . | . | . | .
CCOC(=O)CCc1ccc(NC(=O)/C=C/c2ccc([N+](=O)[O-])o2)cc1 | ? | 10µM* | ? | 8.4µM* | ? | 4.5µM* | 9.2µM* | 13µM* | ? | -31%
